Here are results for eight compounds from PubChem BioAssay.

The structures appear in SMILES notation. The source made the active and inactive calls.

In test [1] the target is Albumin (Bos taurus) (UniProt P02769). Kind of test: bovine serum albumin binders on microarray, profiling panel, artefact control for SMM control protein annotation, biochemical, small-molecule microarray, Alexa647 label, 635/667 nm fluorescence (AID 1118).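 Also: score merges 667 nm emission intensity and signal-to-noise per printed compound spot.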 The following applies: BSA-A647 binding, fluorescence 635 nm, higher = more signal.
Chain of Albumin (Bos taurus) (P02769 whole entry, looked up): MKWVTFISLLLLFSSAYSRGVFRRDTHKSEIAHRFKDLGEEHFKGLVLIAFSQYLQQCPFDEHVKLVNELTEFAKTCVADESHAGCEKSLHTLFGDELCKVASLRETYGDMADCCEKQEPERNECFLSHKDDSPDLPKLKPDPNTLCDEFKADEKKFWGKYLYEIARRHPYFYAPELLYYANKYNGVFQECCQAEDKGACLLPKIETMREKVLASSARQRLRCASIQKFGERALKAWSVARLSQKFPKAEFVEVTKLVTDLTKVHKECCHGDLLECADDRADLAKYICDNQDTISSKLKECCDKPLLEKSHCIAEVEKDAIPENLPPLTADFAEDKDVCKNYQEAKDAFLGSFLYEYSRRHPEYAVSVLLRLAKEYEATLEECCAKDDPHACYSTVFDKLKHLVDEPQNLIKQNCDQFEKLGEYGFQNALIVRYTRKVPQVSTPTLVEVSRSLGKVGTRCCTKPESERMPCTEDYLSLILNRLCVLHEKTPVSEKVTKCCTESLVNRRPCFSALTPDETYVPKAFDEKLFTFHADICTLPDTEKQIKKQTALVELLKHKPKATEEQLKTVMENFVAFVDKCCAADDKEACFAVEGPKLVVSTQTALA
Test [2] in a line: small-molecule microarray binders of probe aXIP, primary screen, biochemical, NeuroSMM set, 635/667 nm fluorescence (AID 1119).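 Also: probe is the protein aXip251-270 applied at 1 µg/mL to compound-printed slides; binding of probe to printed compounds measured as 667 nm fluorescence plus signal to noise.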 The note with it: higher = more signal, called active from +8 up or from −8 down.
Test [3] in a line: small-molecule binders of probe aNOTCH3, primary screen, biochemical, small-molecule microarray, 635/667 nm fluorescence (AID 1120).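 Also: probe is a biotin-tagged antibody raised against NOTCH3 rather than NOTCH3 protein; score merges spot fluorescence near 667 nm with spot signal to noise.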 The note with it: higher = more signal.
Test [4] can be described thus: small-molecule binders of probe aNOTCH2, primary screen, biochemical, small-molecule microarray, 635/667 nm fluorescence (AID 1121).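 Also: score merges feature fluorescence read at 667 nm with its signal to noise.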 The following applies: higher = more signal.
The target of test [5] is Carbonic anhydrase 2 (Homo sapiens) (UniProt P00918). Kind of test: CAII small-molecule binders, profiling panel, biochemical, small-molecule microarray, Alexa647-labelled CAII (AID 1122). The following applies: CAII-A647 binding fluorescence, higher = more signal.
Test [6] in a line: COS7 lysate on small-molecule microarray, probe aHis, 635 nm (AID 1123).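 Also: z-score combines 667nm fluorescence intensity with signal-to-noise per printed compound spot.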 The note with it: COS7 cell lysate, fluorescence, higher = more signal.
A short description of test [7]: compound binding in COS7 lysate, probe aLAP1, primary screen, cell lysate, small-molecule microarray (AID 1124).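 Also: lysate comes from COS7 cells expressing LAP1 and is applied at 0.3 µg/mL; score merges spot fluorescence near 667 nm with signal-to-noise over triplicate slides.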 The note with it: probe aLAP1, fluorescence, higher = more signal.
Test [8] has as its system Sam68 (KHDRBS1). Kind of test: Sam68 small-molecule binders, primary screen, biochemical, small-molecule microarray, 635 nm fluorescence (AID 1125).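 Also: score merges 667 nm channel intensity with signal to noise over triplicate slides.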 The following applies: small-molecule microarray binding, higher = more signal.
In test [9] the test system is Chordin-like protein 2 (CHRDL2). The test is described as follows: CHRDL2 small-molecule binders, primary screen, biochemical, small-molecule microarray, 635 nm fluorescence (AID 1126).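 Also: printed compound slides probed with Chrdl2 protein at 4 µg/mL for 1 h at 4 C; score merges 667 nm emission intensity with signal to noise over three replicate slides.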 The note with it: small-molecule microarray binding, fluorescence 635 nm; higher = more signal.
Test [10] concerns the target Concanavalin-A (Canavalia ensiformis) (UniProt P02866). Kind of test: ConA small-molecule binders, primary screen, artefact control for SMM control protein annotation, biochemical, small-molecule microarray, Alexa647 label, 635 nm (AID 1127).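 Also: z combines 667 nm emission intensity with signal-to-noise across three replicate slides.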 The following applies: ConA-A647 binding fluorescence, higher = more signal.
Test [11] can be described thus: anti-His antibody binders, primary screen, artefact control for SMM control protein annotation, biochemical, small-molecule microarray, 635 nm fluorescence (AID 1128).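 Also: score merges feature fluorescence with signal-to-noise for each printed compound spot.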 The note with it: anti-His Alexa647 antibody binding, higher = more signal.
In test [12] the test system is Human papillomavirus type 1a E7 protein (residues 1-88). The test is described as follows: HPV1a E7 small-molecule binders, primary screen, biochemical, small-molecule microarray, residues 1-88, 635 nm (AID 1129). The note with it: small-molecule microarray binding, fluorescence 635 nm; higher = more signal.
Test [13] deals with Focal adhesion kinase 1 (Homo sapiens) (UniProt Q05397). Kind of test: small-molecule microarray binders of FAK, primary screen, biochemical, 635/667 nm fluorescence, BSA, DTT (AID 1130).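 Also: composite of spot emission at 667 nm and signal to noise over triplicate slides.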 The following applies: PTK2 binding, 635 nm fluorescence, higher = more signal.
Chain of Focal adhesion kinase 1 (Homo sapiens) (Q05397 whole entry, looked up): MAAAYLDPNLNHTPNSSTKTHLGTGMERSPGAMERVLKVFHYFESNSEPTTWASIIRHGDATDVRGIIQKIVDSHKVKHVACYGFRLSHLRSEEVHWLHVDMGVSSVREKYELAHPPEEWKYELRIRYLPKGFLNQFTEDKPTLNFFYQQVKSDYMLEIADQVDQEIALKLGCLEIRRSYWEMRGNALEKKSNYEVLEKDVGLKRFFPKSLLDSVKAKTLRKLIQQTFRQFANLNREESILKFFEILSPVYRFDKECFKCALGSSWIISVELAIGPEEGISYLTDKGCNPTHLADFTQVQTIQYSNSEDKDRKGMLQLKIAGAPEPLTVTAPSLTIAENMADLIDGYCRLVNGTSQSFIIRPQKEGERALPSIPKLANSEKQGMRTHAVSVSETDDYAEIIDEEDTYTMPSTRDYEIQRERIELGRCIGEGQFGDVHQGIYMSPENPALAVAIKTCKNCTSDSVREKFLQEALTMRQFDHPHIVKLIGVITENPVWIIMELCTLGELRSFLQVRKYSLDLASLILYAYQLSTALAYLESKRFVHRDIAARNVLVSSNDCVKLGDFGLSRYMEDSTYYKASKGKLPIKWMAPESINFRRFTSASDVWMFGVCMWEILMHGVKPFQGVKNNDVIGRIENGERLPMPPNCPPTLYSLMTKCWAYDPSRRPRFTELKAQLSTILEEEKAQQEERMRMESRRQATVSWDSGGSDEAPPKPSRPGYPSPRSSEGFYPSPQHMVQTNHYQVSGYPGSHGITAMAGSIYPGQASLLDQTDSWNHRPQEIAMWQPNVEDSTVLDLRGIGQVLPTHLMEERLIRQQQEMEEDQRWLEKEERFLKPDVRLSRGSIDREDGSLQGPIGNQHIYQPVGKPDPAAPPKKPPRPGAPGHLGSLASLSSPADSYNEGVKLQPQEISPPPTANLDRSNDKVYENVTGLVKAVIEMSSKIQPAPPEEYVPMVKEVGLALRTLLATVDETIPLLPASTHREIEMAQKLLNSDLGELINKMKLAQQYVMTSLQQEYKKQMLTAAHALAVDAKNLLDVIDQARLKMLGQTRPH
Test [14] has as its system Fibrinogen (Alexa647-labelled). Kind of test: fibrinogen binders on compound microarrays, profiling panel, artefact control for SMM control-protein annotation, biochemical, small-molecule microarray, 635/667 nm fluorescence (AID 1131).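 Also: z-score merges 667 nm fluorescence with per-spot signal-to-noise over triplicate slides.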 The note with it: fibrinogen-A647 binding fluorescence, higher = more signal.
The target of test [15] is Follistatin (Homo sapiens) (UniProt P19883). Kind of test: follistatin binders on small-molecule microarrays, primary screen, biochemical, small-molecule microarray, 635/667 nm fluorescence (AID 1132). The following applies: FST binding, 635 nm fluorescence, higher = more signal.
Chain of Follistatin (Homo sapiens) (P19883 whole entry, looked up): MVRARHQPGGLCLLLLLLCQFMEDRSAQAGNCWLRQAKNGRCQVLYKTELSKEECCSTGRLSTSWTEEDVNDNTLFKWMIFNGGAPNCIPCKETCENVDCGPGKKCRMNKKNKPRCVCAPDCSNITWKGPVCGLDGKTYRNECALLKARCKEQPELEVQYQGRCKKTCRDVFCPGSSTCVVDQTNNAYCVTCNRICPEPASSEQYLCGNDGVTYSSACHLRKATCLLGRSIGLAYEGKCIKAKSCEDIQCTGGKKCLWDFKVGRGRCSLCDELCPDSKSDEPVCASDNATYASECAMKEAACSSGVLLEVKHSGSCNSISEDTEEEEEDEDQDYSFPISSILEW
The target of test [16] is Fibroblast growth factor 2 (Homo sapiens) (UniProt P09038). The test is described as follows: FGF2 binders on small-molecule microarrays, primary screen, biochemical, small-molecule microarray, 635/667 nm fluorescence (AID 1133). The note with it: small-molecule microarray binding, FGF2, fluorescence 635/667; higher = more signal.
Chain of Fibroblast growth factor 2 (Homo sapiens) (P09038 whole entry, looked up): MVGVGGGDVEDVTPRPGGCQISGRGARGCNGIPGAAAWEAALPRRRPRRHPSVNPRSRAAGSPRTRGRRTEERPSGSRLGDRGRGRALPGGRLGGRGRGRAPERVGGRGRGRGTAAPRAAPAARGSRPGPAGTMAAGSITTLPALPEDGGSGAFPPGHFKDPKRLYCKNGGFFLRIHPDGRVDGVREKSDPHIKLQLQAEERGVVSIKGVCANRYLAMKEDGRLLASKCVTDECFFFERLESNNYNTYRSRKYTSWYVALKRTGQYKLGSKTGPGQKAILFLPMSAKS
Test [17] is described as follows: mitochondrial membrane potential change in A549 cells, profiling panel, cell-based, JC-1 fluorescence, basal, 24 h, 100 nL (AID 1138).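 Also: A549 lung adenocarcinoma cells under basal conditions with no added stimulus; test concentration not given here.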 The note with it: higher = more signal.
Test [18] deals with Lefty1. Kind of test: Lefty1 binders on small-molecule microarrays, primary screen, biochemical, small-molecule microarray, 635/667 nm fluorescence (AID 1139). The note with it: small-molecule microarray binding, fluorescence 635/667; higher = more signal.
For test [19], the system named is wheat germ agglutinin (Triticum aestivum), Alexa647-labelled. Kind of test: wheat germ agglutinin binders on compound microarrays, profiling panel, artefact control for SMM control-protein annotation, biochemical, small-molecule microarray, 635/667 nm fluorescence (AID 1140).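 Also: score merges 667 nm feature emission with signal to noise over triplicate slides.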 The following applies: WGA-A647 binding, 635 nm fluorescence, higher = more signal.
In test [20] the target is Luciferin 4-monooxygenase (Photinus pyralis) (UniProt P08659). Kind of test: firefly luciferase enzyme inhibitors, primary screen, biochemical, luminescence, purified enzyme, 2006 set (AID 1141).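 Also: cell-free assay with purified firefly luciferase at 100 ng per well in PBS; test concentration not given here.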 The following applies: SteadyGlo luminescence, 30 min, higher = more signal, called active from +8 up or from −8 down.
Chain of Luciferin 4-monooxygenase (Photinus pyralis) (P08659 whole entry, looked up): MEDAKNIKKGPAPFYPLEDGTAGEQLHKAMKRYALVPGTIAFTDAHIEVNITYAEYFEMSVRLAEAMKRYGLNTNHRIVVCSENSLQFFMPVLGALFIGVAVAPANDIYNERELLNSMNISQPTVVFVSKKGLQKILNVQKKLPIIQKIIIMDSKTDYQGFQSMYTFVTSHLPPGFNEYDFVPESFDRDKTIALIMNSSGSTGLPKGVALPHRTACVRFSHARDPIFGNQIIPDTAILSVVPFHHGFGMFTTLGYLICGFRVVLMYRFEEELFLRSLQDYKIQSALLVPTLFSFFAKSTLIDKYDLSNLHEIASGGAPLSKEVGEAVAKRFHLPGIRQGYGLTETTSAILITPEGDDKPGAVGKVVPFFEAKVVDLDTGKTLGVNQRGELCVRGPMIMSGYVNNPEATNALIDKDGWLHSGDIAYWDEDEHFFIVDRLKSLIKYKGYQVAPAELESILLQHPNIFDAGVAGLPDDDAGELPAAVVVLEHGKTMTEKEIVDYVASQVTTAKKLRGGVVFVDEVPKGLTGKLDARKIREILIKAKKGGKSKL

Chain of Concanavalin-A (Canavalia ensiformis) (P02866 whole entry, looked up): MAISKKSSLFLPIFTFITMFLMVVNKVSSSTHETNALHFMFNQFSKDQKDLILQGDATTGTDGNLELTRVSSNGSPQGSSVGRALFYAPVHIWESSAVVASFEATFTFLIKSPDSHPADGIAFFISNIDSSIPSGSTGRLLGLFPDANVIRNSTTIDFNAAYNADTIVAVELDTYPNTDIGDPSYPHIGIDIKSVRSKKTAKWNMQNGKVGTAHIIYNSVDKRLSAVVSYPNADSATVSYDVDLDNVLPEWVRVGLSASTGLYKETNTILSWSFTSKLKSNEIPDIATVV

`CCCC=C(CCC)[C@@H](NC(=O)c1ccccc1)c1ccccc1`: the composite z-score in test [1] was -0.399; in test [3] it was 0.0191; in test [4] it was -0.0633; in test [5], -0.247; in [6] it was 0.341; in test [7], 0.139. The composite z-score was -0.452 in test [8]; -0.768 in test [9]; -0.604 in test [10]; -0.697 in test [11]; 0.3 in [12]; 1.04 in test [13]. For the same compound, the composite z-score was -0.602 in test [14]; -0.536 in test [15]; -0.846 in test [16]; -0.614 in test [18]; -0.677 in test [19]. In addition, the composite Z-score in test [2] was 0.108 (inactive). Besides, the results for the z-score in test [17] and in [20] were -1.52 and 0.0419 (inactive), respectively.

For `CC(C)CN1C(=O)[C@@]2(Cc3ccccc31)c1ccccc1C(=O)N(C1CCCCC1)[C@H]2c1ccc(CO)cc1`, the composite z-score was -0.436 in test [1]; -0.0647 in test [3]; -0.0433 in test [4]; 0.781 in test [5]; 0.878 in test [6]; 1.23 in [7]. In addition, the composite z-score in test [8] was -0.18; in [9], -1.43; in [10], -1.42; in test [11], -1.34; in [12] it was -1.05; in test [13], -0.133. Besides, the composite z-score in [14] is -1.04; in test [15], -0.447; in test [16], -0.914; in test [18] it was -1.28; in test [19] it was -1.14. Also, the composite Z-score in test [2] is 0.439 (inactive). For the same compound, the z-score is -0.269 in test [17] and -0.275 (inactive) in test [20].

With `CC(C)=C1C(=O)C(c2ccccc2)=C2CN3C(=O)N(CCc4ccccc4)C(=O)[C@]3(Cc3ccccc3)[C@H]21`, the composite z-score in test [1] is 0.0673; in [3] it was -0.0209; in [4] it was 0.224; in test [5] it was 0.204; in test [6], 0.572; in test [7], -0.14. Also, the composite z-score in test [8] was -1.59; in test [9], -2.04; in test [10], -1.18; in [11], 1.39; in test [12], -0.992; in [13] it was 0.521. Further, the composite z-score is -0.358 in test [14]; -1.04 in test [15]; -0.77 in test [16]; -0.961 in test [18]; -0.112 in [19]. The composite Z-score in test [2] was 0.548 (inactive). Besides, the z-score in [17] is 1.45; in [20], 0.451 (inactive).

Take `N#Cc1ccc(NN2C(C(O)CCc3ccccc3)C=CC3C(=O)N(c4ccccc4)C(=O)C32)cc1` (stereo not given): the composite z-score in test [1] worked out at 1.06; in test [3], 0.123; in test [4], 0.0532; in test [5], 0.745; in test [6], 2.21; in test [7] it was 0.647. Also, the composite z-score in [8] is 0.924; in test [9], -0.794; in [10] it was 0.831; in test [11] it was 1.31; in test [12], 1.08; in test [13] it was 0.945. In addition, the composite z-score was 0.846 in test [14]; 0.353 in test [15]; -0.431 in test [16]; -0.85 in test [18]; 1.34 in test [19]. In addition, in test [2], the composite Z-score was 0.265 (inactive). For the same compound, the z-score was -0.3 in test [17] and -0.98 (inactive) in test [20].

Take `C=CCC(OC(C)=O)[C@@H]1[C@@H](N(Cc2cc3ccccc3o2)C(=O)Cc2ccc(F)cc2)c2cc(OCCCO)ccc2N1C(=O)c1ccc(-c2ccccc2)cc1` (stereo not given in full): the composite z-score in test [1] was -0.182; in test [3], -0.0881; in test [4] it was 0.0017; in [5] it was -0.309; in [6], 0.125; in [7] it was -0.546. The composite z-score was -0.533 in [8]; -0.26 in [9]; -0.764 in test [10]; -1.6 in test [11]; -0.844 in test [12]; -0.341 in test [13]. Besides, the composite z-score is -1.2 in test [14]; 0.0166 in test [15]; -0.287 in test [16]; -0.234 in test [18]; -0.681 in test [19]. Besides, the composite Z-score in test [2] is -0.765 (inactive). In addition, the z-score in [17] was 2.35; in test [20], -1.06 (inactive).

On to `C#CCNC(/C=C/c1ccccc1)CO` (stereo not given), for which the composite z-score is -0.086 in test [1]; -0.104 in test [3]; -0.115 in [4]; -0.152 in test [5]; 0.14 in [6]; -0.0995 in [7]. In addition, the composite z-score was 0.134 in [8]; 0.3 in [9]; 0.262 in test [10]; 0.638 in test [11]; 0.355 in test [12]; -0.0492 in test [13]. Also, the composite z-score in [14] was 0.269; in test [15], 0.362; in test [16] it was 0.106; in test [18], 0.394; in test [19], -0.0687. In test [2], the composite Z-score was 0.234 (inactive). In addition, the z-score is -1.07 in test [17] and 0.835 (inactive) in test [20].

Take `COCCOC(=O)N1C(=O)[C@@]2(c3cc(C#CC4=CCCCC4)ccc31)[C@H](c1ccc(O)cc1)N1[C@H](c3ccccc3)[C@H](c3ccccc3)OC(=O)[C@H]1[C@@H]2C(=O)N1CCCCCCC1`: the composite z-score in [1] is -0.645; in [3], 0.112; in [4], -0.122; in test [5] it was 0.425; in test [6], 0.129; in [7], 0.135. Besides, the composite z-score was found to be 1.29 in test [8]; 0.729 in test [9]; 1.12 in test [10]; 0.31 in [11]; 1.15 in test [12]; 1.45 in test [13]. Further, the composite z-score turned out to be 0.694 in test [14]; 1.23 in test [15]; 1.22 in test [16]; 1.12 in test [18]; 0.576 in test [19]. Further, the composite Z-score in [2] is 1.69 (inactive). The z-score in test [17] is 1.99; in test [20], -1.72 (inactive).

With `C[C@H]1COC(=O)[C@@H]2CCCN2C(=O)[C@@H](C)COC(=O)[C@@H]2CCCN2C1=O`, the composite z-score was -0.503 in [1]; -0.241 in [3]; -0.108 in test [4]; -0.525 in test [5]; -0.99 in [6]; -0.111 in test [7]. The composite z-score was -1.02 in test [8]; 0.296 in [9]; -0.0254 in test [10]; -0.451 in [11]; -0.367 in test [12]; 0.213 in test [13]. For the same compound, the composite z-score in test [14] was -0.135; in test [15] it was 0.0429; in [16], 0.1; in test [18], 0.308; in test [19], -0.468. The composite Z-score in test [2] was -0.221 (inactive). Further, the z-score in test [17] was 1.05; in test [20] it was -0.515 (inactive).
